According to PubChem BioAssay:
Several values for one entry are separate records, joined by “and”; a condition that tells them apart may be missing. Equal entries are not always repeated. Activity calls are given as the source filed them.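 The calls were made as follows: active = compounds whose cell count with miR-34 switched on is under 0.7 times the count with it off; inactive = the rest.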

Test: sensitizers of A549 cells to miR-34 induction, primary screen, imaging, A549 dox-inducible miR-34, nuclei and caspase counts (AID 1347080); also: test concentration not given here
Settings: A549 miR-34 inducible, Hoechst nuclei count, 48 h; stronger effect = lower value; cell number ratio, induced over uninduced

SMILES	fold change
OB(O)c1cc2ccccc2s1	0.864 (inactive)
O=C(O)c1sccc1S(=O)(=O)Nc1ccc(Cl)cc1	0.887 (inactive)
COc1ccc2c(c1)CCN(C(=O)Nc1n[nH]c(-c3ccco3)n1)C2	0.87 (inactive)
Cc1ccc(NC(=O)NCCSCc2ccc(CN(C)C)o2)cc1Cl	0.882 (inactive)
CSCCC(NC(C)=O)C(=O)O (stereo not given)	0.861 (inactive)
Cc1ccc(NC(=O)c2ccc3nccnc3c2)cn1	0.855 (inactive)
Cn1c(=O)ccc2ccccc21	0.892 (inactive)
COc1cccc(Cc2noc(-c3nccc4ccccc34)n2)c1	0.933 (inactive)
Cc1csc(CNc2nccc(-c3cn(C)nc3C)n2)n1	0.888 (inactive)
O=C(NCCc1ccco1)c1cc(C2CC2)[nH]n1	0.916 (inactive)
Cc1cc(-c2cnn(CC(=O)Nc3ccnn3Cc3ccccc3)c2)nc(N)n1	0.926 (inactive)
O=C(Nc1n[nH]c(Cc2ccccc2)n1)N1CCN(c2ncccn2)CC1	0.879 (inactive)
Cc1cc(C)n(CCCNc2ncc(C)c(-c3cnn(C)c3)n2)n1	0.893 (inactive)
c1cc(-c2nc(Cc3ccsc3)no2)c2nccnc2c1	0.89 (inactive)
O=C(Nc1nncs1)NC1Cc2ccccc2C1	0.87 (inactive)
COc1ccccc1-c1ccc(C(=O)O)o1	0.892 (inactive)
COc1ccc(C(=O)N2CCN(C(=O)c3ccc4sc(N)nc4c3)CC2)cc1	0.916 (inactive)
CC1(C)OC2CO[C@@]3(COS(N)(=O)=O)OC(C)(C)OC3C2O1 (stereo not given in full)	0.947 (inactive) and 0.976 (inactive)
O=C(O)c1ccc(-c2ccccc2[N+](=O)[O-])o1	0.891 (inactive)
COc1ccc(CC(C)NCC(O)c2ccc(O)c(NC=O)c2)cc1 (stereo not given)	0.94 (inactive) and 0.989 (inactive)

SMILES	fold change
CN(Cc1cnc2ccccc2n1)C(=O)Nc1n[nH]c(-c2ccco2)n1	0.886 (inactive)
Cc1nc(C(=O)O)nn1-c1cc(Cl)cc(Cl)c1	0.931 (inactive)
O=C(Nc1c[nH]c2ccccc12)c1cccnc1	0.884 (inactive)
O=S(=O)(O)CCN1CCOCC1	0.906 (inactive)
COc1ncccc1-c1cnn(CC(=O)Nc2cc(-c3ccccn3)nn2C)c1	0.961 (inactive)
O=c1cc(-c2ccncc2)nc(-c2cccc(CN3CCCC(CO)C3)c2)[nH]1 (stereo not given)	0.934 (inactive)
CSc1n[nH]c(-c2ccc(Cl)cc2)n1	0.939 (inactive)
Cc1cc(NC(=O)Cn2ccc(-c3ncnn3C)n2)n(C2CCCCC2)n1	0.953 (inactive)
COc1cccc(-n2cc(-c3ccnc(NCCc4cnc[nH]4)n3)cn2)c1	0.891 (inactive)
CC(=O)N1CCCC(Cn2cnc3scc(-c4cc(C)ccc4C)c3c2=O)C1 (stereo not given)	0.917 (inactive)
Cc1cnc(CN(C)C(=O)c2n[nH]c3ccccc23)[nH]1	0.891 (inactive)
Nc1ncccc1OCc1ccccc1	0.764 (inactive)
COc1ccccc1-c1cnn(CC(=O)Nc2cc(C)nn2C)c1	0.86 (inactive)
COc1cccc2c(=O)n(Cc3ccc4nonc4c3)cnc12	0.912 (inactive)
OCC1OC(Oc2cc(O)cc(C=Cc3ccc(O)cc3)c2)C(O)C(O)C1O (stereo not given)	0.967 (inactive) and 0.947 (inactive)
Cn1nc(-c2cccnc2)c2[nH]c(-c3ccc4c(c3)OCCO4)nc21	0.86 (inactive)
Cc1cc(CN(C)C(=O)c2cc(-c3cnn(C(C)C)c3)nc3cc(F)ccc23)on1	0.883 (inactive)
Cn1nc(C(C)(C)C)cc1NC(=O)Cn1cc(-c2ccccc2N)cn1	0.913 (inactive)
O=C(O)CCC(=O)Nc1ccc(Br)cn1	0.858 (inactive)
Cc1nn(C)c(C)c1-c1ccnc(NCCOCCO)n1	0.905 (inactive)

Same assay, conditions: A549 miR-34 inducible, Hoechst nuclei count, 48 h; measured here: relative caspase fold change +Dox/-Dox

SMILES	fold change
OB(O)c1cc2ccccc2s1	0.659
O=C(O)c1sccc1S(=O)(=O)Nc1ccc(Cl)cc1	0.469
COc1ccc2c(c1)CCN(C(=O)Nc1n[nH]c(-c3ccco3)n1)C2	1.45
Cc1ccc(NC(=O)NCCSCc2ccc(CN(C)C)o2)cc1Cl	0.585
CSCCC(NC(C)=O)C(=O)O (stereo not given)	0.784
Cc1ccc(NC(=O)c2ccc3nccnc3c2)cn1	1.41
Cn1c(=O)ccc2ccccc21	0.453
COc1cccc(Cc2noc(-c3nccc4ccccc34)n2)c1	1.27
Cc1csc(CNc2nccc(-c3cn(C)nc3C)n2)n1	0.815
O=C(NCCc1ccco1)c1cc(C2CC2)[nH]n1	1.14
Cc1cc(-c2cnn(CC(=O)Nc3ccnn3Cc3ccccc3)c2)nc(N)n1	0.917
O=C(Nc1n[nH]c(Cc2ccccc2)n1)N1CCN(c2ncccn2)CC1	0.976
Cc1cc(C)n(CCCNc2ncc(C)c(-c3cnn(C)c3)n2)n1	1.21
c1cc(-c2nc(Cc3ccsc3)no2)c2nccnc2c1	0.787
O=C(Nc1nncs1)NC1Cc2ccccc2C1	1.52
COc1ccccc1-c1ccc(C(=O)O)o1	0.465
COc1ccc(C(=O)N2CCN(C(=O)c3ccc4sc(N)nc4c3)CC2)cc1	0.875
CC1(C)OC2CO[C@@]3(COS(N)(=O)=O)OC(C)(C)OC3C2O1 (stereo not given in full)	1.9 and 0.922
O=C(O)c1ccc(-c2ccccc2[N+](=O)[O-])o1	0.452
COc1ccc(CC(C)NCC(O)c2ccc(O)c(NC=O)c2)cc1 (stereo not given)	1.58 and 0.394

SMILES	fold change
CN(Cc1cnc2ccccc2n1)C(=O)Nc1n[nH]c(-c2ccco2)n1	0.927
Cc1nc(C(=O)O)nn1-c1cc(Cl)cc(Cl)c1	0.603
O=C(Nc1c[nH]c2ccccc12)c1cccnc1	1.08
O=S(=O)(O)CCN1CCOCC1	0.601
COc1ncccc1-c1cnn(CC(=O)Nc2cc(-c3ccccn3)nn2C)c1	0.557
O=c1cc(-c2ccncc2)nc(-c2cccc(CN3CCCC(CO)C3)c2)[nH]1 (stereo not given)	0.922
CSc1n[nH]c(-c2ccc(Cl)cc2)n1	0.52
Cc1cc(NC(=O)Cn2ccc(-c3ncnn3C)n2)n(C2CCCCC2)n1	1.19
COc1cccc(-n2cc(-c3ccnc(NCCc4cnc[nH]4)n3)cn2)c1	1.29
CC(=O)N1CCCC(Cn2cnc3scc(-c4cc(C)ccc4C)c3c2=O)C1 (stereo not given)	1.14
Cc1cnc(CN(C)C(=O)c2n[nH]c3ccccc23)[nH]1	1.39
Nc1ncccc1OCc1ccccc1	0.403
COc1ccccc1-c1cnn(CC(=O)Nc2cc(C)nn2C)c1	2.23
COc1cccc2c(=O)n(Cc3ccc4nonc4c3)cnc12	1.93
OCC1OC(Oc2cc(O)cc(C=Cc3ccc(O)cc3)c2)C(O)C(O)C1O (stereo not given)	1.94 and 0.831
Cn1nc(-c2cccnc2)c2[nH]c(-c3ccc4c(c3)OCCO4)nc21	1.08
Cc1cc(CN(C)C(=O)c2cc(-c3cnn(C(C)C)c3)nc3cc(F)ccc23)on1	1.43
Cn1nc(C(C)(C)C)cc1NC(=O)Cn1cc(-c2ccccc2N)cn1	1.7
O=C(O)CCC(=O)Nc1ccc(Br)cn1	0.548
Cc1nn(C)c(C)c1-c1ccnc(NCCOCCO)n1	1.28
